Each structure is given as a SMILES string. Among all 2,500 compounds or so, about 1,100 (44%) were called active. So high a share suggests a set chosen from earlier hits. This is one part of the list. Unmarked numbers belong to inactive results.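 How the source made its calls: active means inhibition above 50% at 4 µM in the single-point screen; inactive means inhibition of 50% or less.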

A short description of this assay: blockers of TNF-a NF-kB luciferase induction – cell-based, HEK293T NF-kB-Luc, luminescence, selectivity assay for NOD1/NOD2 signaling inhibitor project, primary screen (AID 1852). Conditions: TNF-a induced, 14 h, at 4 µM, hits give high values.
For `CC(C)N1C(=O)/C(=C/C=C/c2ccco2)C(=O)N(Cc2ccco2)C1=O`, the inhibition is 22.9%.

As to `CC(=O)OC[C@]12CCC(C)=C[C@H]1O[C@@H]1[C@H](O)[C@@H](OC(C)=O)[C@@]2(C)[C@]12CO2`, the inhibition is 102% (active). In the case of `CC(C)[C@H]1C(=O)O[C@H](C(C)C)C(=O)N(C)[C@@H](C(C)C)C(=O)O[C@H](C(C)C)C(=O)N(C)[C@@H](C(C)C)C(=O)O[C@H](C(C)C)C(=O)N1C`, the inhibition is 90.7% (active). The figure for `CCCCN=C[C@]12CCC(O)CC1(O)CCC1[C@@H]2CC[C@]2(C)[C@H](C3C=CC(=O)O3)CCC12O` (stereo partly drawn) is 92.1% (active); for `NC(=O)c1cn(C2OC(CO)C(O)C2O)c2ncnc(N)c12` (stereo not drawn) it is 99.9% (active).

For `C=C1C(=O)O[C@@H]2C[C@@H](C)[C@@H]3C=CC(=O)[C@@]3(C)[C@@H](OC(=O)CC(=O)O[C@H]3[C@@H]4C(=C)C(=O)O[C@@H]4C[C@@H](C)[C@@H]4C=CC(=O)[C@]43C)[C@H]12`, the inhibition was 103% (active). Consider `CCCCCn1c(=O)c(C(=O)Nc2ccccc2S(N)(=O)=O)c(O)c2ccccc21`, for which the inhibition was -7%.

For `Cc1cccc(OCCn2cccc2/C=C2/C(=O)NC(=O)N(Cc3ccco3)C2=O)c1`, the inhibition is 9.6%. The result for `Cc1ccc(Sc2ccc(C=C3C(=O)N(C)C(=O)N(C)C3=O)o2)cc1` reads -5.5%. In the case of `CCN1/C(=C\C=C\C2=[N+](CC)c3ccccc3C2(C)C)C(C)(C)c2ccccc21`, the inhibition was 101% (active). In the case of `C=C1C(=O)O[C@H]2C[C@@H](C)[C@@H]3C=CC(=O)[C@@]3(C)C[C@H]12`, the inhibition was 108% (active).

For `COC(=O)[C@]12OC[C@]34C([C@@H](O)[C@@H]1O)[C@]1(C)CC(=O)C(O)=C(C)[C@@H]1C[C@H]3OC(=O)[C@H](O)[C@@H]24` (stereo partly drawn), the inhibition is 76.8% (active). For the compound `C=C1C(=O)O[C@@H]2C[C@@H](C)[C@@H]3C4OC4C(=O)[C@@]3(C)[C@@H](O)[C@H]12` (stereo partly drawn), the inhibition was 96.7% (active). As to `O=c1nc(/C=C/c2ccc(Cl)cc2Cl)cc(C(F)(F)F)[nH]1`, the inhibition is -105%. Consider `CC(C)CC(NC(=O)CCCNC(=O)CCC(=O)OC1O[C@H]2OC3(C)CC[C@H]4[C@H](C)CCC(C1C)C24OO3)C(=O)O` (stereo partly drawn), for which the inhibition was 55.3% (active). For `C=CCn1c(O)c(C(C)=NCc2cc(OC)cc(OC)c2)c(=O)[nH]c1=O`, the inhibition was 16%. Turning to `C=C(C=O)CC1CC(O)[C@]2(C)OC3CC4OC5C[C@]6(C)O[C@]7(C)CCC8OC9C[C@]%10(C)OC%11C(C)=CC(=O)OC%11CC%10OC9C[C@@H](C)C8OC7CC6O[C@]5(C)CC5OC5C4OC3CC2O1` (stereo partly drawn), the inhibition is 80.4% (active).

On to `C[C@@H]1O[C@@H](O[C@H]2C[C@@H](O)[C@]3(CO)[C@H]4[C@H](O)C[C@]5(C)[C@@H](C6=CC(=O)OC6)CC[C@]5(O)[C@@H]4CC[C@]3(O)C2)[C@H](O)[C@H](O)[C@H]1O`, for which the inhibition was 106% (active). On to `CCC(C)NC(=O)CCC(=O)OC1O[C@H]2OC3(C)CC[C@H]4[C@H](C)CCC(C1C)C24OO3` (stereo partly drawn), for which the inhibition is 52.3% (active). Take `COc1cc(OC)c(OC)cc1/C=C1/C(=O)NC(=O)N(Cc2ccccc2)C1=O`: the inhibition was 29.5%. The result for `COc1ccc(-c2cc(-c3ccccc3)[n+](C)c(-c3ccccc3)c2)cc1` reads 46.4%; that for `CCCCCn1c(=O)c(C(=O)Nc2cnccn2)c(O)c2ccccc21`, 53.4% (active); that for `O=C1C(=O)c2ccccc2-c2ccccc21`, 104% (active).

What is called inhibition is the change of the read-out against control, counted positive when it falls.
